System: LOC_OS02G14120-cb001
Assay: thermal shift delta Tm vs DMSO control; higher = stronger stabilization (binding)
Settings: 12.5 µM; protein concentration 2 µM
Summary of the method: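 Heating from 25°C to 95°C at 0.05°C/s, fluorescence was recorded for 19.5 μl wells of 2 μM E. coli-expressed, purified rice kinase domain in 100 mM potassium phosphate pH 7.5, 150 mM NaCl, 10% glycerol and 5 × SYPRO Orange with compound in DMSO. Boltzmann fits gave melting temperatures for this differential scanning fluorimetry assay. The shift reported is the mean of three replicates against the DMSO-only protein.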
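Note: purified Escherichia coli-expressed rice kinase domain construct.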

SMILES	thermal shift delta Tm [°C]
COCCNCc1ccc(-c2cc3nccc(Oc4ccc(NC(=O)C5(C(=O)Nc6ccc(F)cc6)CC5)cc4F)c3s2)nc1 [Sitravatinib (MGCD516)]	7.48
COCC(=O)NC/C=C/c1ccc2ncnc(Nc3ccc(Oc4ccc(C)nc4)c(C)c3)c2c1	-0.57
O=C(NOC[C@H](O)CO)c1ccc(F)c(F)c1Nc1ccc(I)cc1F	1.04
Cc1cc(Nc2cc(N3CCN(C)CC3)nc(/C=C/c3ccccc3)n2)n[nH]1	7.14
Nc1nc(N)c2nc(-c3cccc(O)c3)c(-c3cccc(O)c3)nc2n1	1.95
Cc1nc(Nc2ncc(C(=O)Nc3c(C)cccc3Cl)s2)cc(N2CCN(CCO)CC2)n1 [Dasatinib]	4.94
O=C(c1ccc(Nc2nccc(-c3cc4ccccc4s3)n2)cc1)N1CCC(N2CCCC2)CC1 [IKK-16 (IKK Inhibitor VII)]	11.1
CC(C)CC(=O)Nc1n[nH]c2c1CN(C(=O)C1CCN(C)CC1)C2(C)C	0.04
COc1cc2c(Oc3ccc(NC(=O)C4(C(=O)Nc5ccc(F)cc5)CC4)cc3F)ccnc2cc1OCCCN1CCOCC1	7.45
OCCn1cc(-c2cnc3nnn(Cc4ccc5ncccc5c4)c3n2)cn1	-0.27
CC(C)(C)c1nc(-c2ccc(NC(=O)Nc3cccc(C(F)(F)F)c3)c3ccccc23)c2c(N)nccn12 [kira6]	2.07
COc1ccc(-c2ccc3ncc4c(c3c2)n(-c2ccc(N3CCNCC3)c(C(F)(F)F)c2)c(=O)n4C)cn1	8.11
FC(F)(F)c1ccc(CNc2ccc(Cc3c[nH]c4ncc(Cl)cc34)cn2)cn1 [Pexidartinib (PLX3397)]	9.87
Cc1nc(NC(=O)N2CCC[C@H]2C(N)=O)sc1-c1ccnc(C(C)(C)C(F)(F)F)c1 [Alpelisib (BYL719)]	2.13
O=C(NCCO)c1cccc(-c2cc(Nc3ccc(OC(F)(F)F)cc3)ncn2)c1	-0.05
C[C@@H](Nc1cc(F)cc(F)c1)c1cc(C(=O)N(C)C)cc2c(=O)cc(N3CCOCC3)oc12	0.3
C[C@@H]1COCCN1c1cc(=O)n2c(n1)N(Cc1cncc(Cl)c1)[C@H](C(F)(F)F)CC2	0.82
CNc1nc(-c2ccc3c(N)n[nH]c3c2)cc(N2C[C@@H](C(=O)NC3CCCCC3)CC[C@H]2C)n1	0.75
COc1cc(N2CCC(N(C)C)CC2)ccc1Nc1ncc(Cl)c(Nc2ccccc2P(C)(C)=O)n1	10.2

SMILES	thermal shift delta Tm [°C]
CN1CCN(c2ccc3nc(-c4c(N)c5c(F)cccc5[nH]c4=O)[nH]c3c2)CC1 [Dovitinib (TKI258) Lactate]	6.8
N#C/C(=C(/N)Sc1ccc(N)cc1)c1ccccc1C(F)(F)F	-0.1
Cc1c(C(=O)N2CCOc3ccc(-c4ccc(N)nc4)cc3C2)ccc(S(C)(=O)=O)c1F	0.74
CCOc1cc2ncc(C#N)c(Nc3ccc(F)c(Cl)c3)c2cc1NC(=O)/C=C/CN(C)C [Pelitinib (EKB-569)]	0.98
Oc1ccc(Nc2nc(-c3ccc(Cl)cc3)cs2)cc1	0.14
O=C(Nc1ccccc1C(=O)NC1CCCCNC1=O)c1cc2ccccc2s1 (configuration not stated)	0.18
CC(C)c1c2cc(-c3ccnc(NC4CCC(NC5CCOCC5)CC4)n3)ccc2nn1C (configuration not stated)	4.79
NCC(=O)Nc1ccc(-n2nc(C(F)(F)F)cc2-c2ccc3c(ccc4ccccc43)c2)cc1	1.29
Cc1cc(NC(=O)c2cccc(NC(=O)/C=C/CN(C)C)c2)ccc1Nc1nccc(-c2cccnc2)n1	0.95
N#Cc1ccc2ncnc(NCCc3ccccc3)c2c1 [Senexin A]	2.47
CCOc1cn(-c2ccc(F)cc2C)nc1C(=O)Nc1ccc(Oc2ccnc3cc(OC)c(OC)cc23)c(F)c1	2.96
Fc1ccc2[nH]ccc2c1-c1nc(N2CCOCC2)c2sc(CN3CCN(CC4CC4)CC3)cc2n1	0.72
COc1cccc2cc(-c3nc([C@H]4CC[C@H](C(=O)O)CC4)n4ncnc(N)c34)[nH]c12	0.19
N#Cc1cnc(Nc2cc(NC[C@H]3CNCCO3)c(C(F)(F)F)cn2)cn1	2.96
O=C(NOCCO)c1ccc2cncn2c1Nc1ccc(I)cc1F	-1.25
COc1cc2c(Nc3ccc(NC(=O)c4ccccc4)cc3)ncnc2cc1OCCCN1CCOCC1	0.79
NC(=O)Nc1cc(-c2cccc(F)c2)sc1C(=O)N[C@H]1CCCNC1	8.74
CNC(=O)c1ccc(-c2cnc3ncc(Cc4ccc5ncccc5c4)n3n2)cc1F	-0.02
